From PubChem BioAssay
LASV entry inh: qHTS for Inhibitors of binding or entry into cells for Lassa Virus | Lassa virus pseudotype entry inhibition, cell reporter | Potency, µM (series often up to 37.9 µM), for inactives: at the top dose activity change, negative = inhibition, hits mostly inhibitors | hit rate 1.2% among 300,000 | AID 540256, 2011; calls by dose curve; tested in HEK293 cells; further: potency means the concentration at half of the fitted maximal effect; nearly all actives have a fitted effect of over 50% in size
VACV mCherry inh: qHTS for Stage-Specific Inhibitors of Vaccinia Orthopoxvirus: mCherry Reporter Primary qHTS; Vaccinia virus mCherry reporter infection, fluorescence; Potency, µM (highest dose often 36.5 µM), for inactives: top-dose activity change, negative = inhibition, actives largely listed as inhibitors; hit rate 0.63% among 310,000; calls by dose curve; tested in A549 cells; further: potency means the concentration at half of the fitted maximal effect; nearly all actives have a fitted effect of over 35% in size
Marburg entry inh: qHTS for inhibitors of binding or entry into cells for Marburg Virus; Marburg virus pseudotyped entry inhibition, cell reporter; Potency, µM (titrated, usually from 37.8 µM), for the others: at the top dose activity change, negative = inhibition, hits mostly inhibitors; hit rate 1.8% among 300,000; AID 540276, 2011; calls by dose curve; tested in HEK293 cells; further: potency means the concentration at half of the fitted maximal effect
HCV inhibitor: qHTS Assay for Inhibitors of Hepatitis C Virus (HCV); AID 651820, 2012; hit rate 3.4% among 340,000; Huh7.5.1 HCVcc-Cre infection, luciferase reporter, 44 h; Potency, µM (titrated, usually from 41.8 µM), inactives show top-dose activity change, negative = inhibition, usual class: inhibitors; active means well fitted inhibition curve with a large enough effect; inconclusive means small, poorly fitted or top-dose-only effect, or another doubt; inactive means no such curve, though single readings can be large or run the other way; further: potency means the concentration at half of the fitted maximal effect
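1,000 cells/well; 4 h culture; + compound; + HCVcc-Cre (~0.5 moi); 44 h; luciferase substrate, RT 15 min; read 15 sec.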
HCMV inh: qHTS Assay for inhibitors of the human cytomegalovirus (HCMV); HFF cells, HCMV-luciferase reporter, 72 h; active compounds read low; AID 1259415, 2018; hit rate 4.5% among 410,000; activity change, negative = inhibition, % at 57.5 µM; in the data active means activity change below about -60%; inconclusive means no clear call, values can overlap the other calls; inactive means above about -39%
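Inhibition of viral replication was scored as loss of reporter luminescence in HFFs infected with HCMV-luciferase (MOI 1 PFU/cell) for 72 h; compounds tested at 2 doses, normalized to buffer and Salinomycin controls.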
VACV Venus inh: qHTS for Stage-Specific Inhibitors of Vaccinia Orthopoxvirus: Venus Reporter Primary qHTS. Vaccinia virus Venus reporter expression, fluorescence. Potency, µM (titrated, usually from 36.5 µM), without a hit: at the highest dose activity change, negative = inhibition, actives largely listed as inhibitors. hit rate 0.46% among 330,000. AID 720580, 2013; calls by dose curve; tested in A549 cells; further: potency means the concentration at half of the fitted maximal effect; nearly all actives have a fitted effect of over 30% in size
* = called active by the depositor; ! = not confirmed by another sample; [ ] = dose if it differs, or a comment. Sampled rows, rich in hits. Any-hit rate of the full collection: about 7.8%. On the % scale 0 is the no-effect control and ±100 the full control effect.

CCN(CC)C(=O)Cn1c(=O)cc(C)c2c(C)nn(C)c21 was read as LASV entry inh 10%[46.1 µM], VACV mCherry inh -9%, HCMV inh 5 and VACV Venus inh -2%.
Cc1ccccc1NS(=O)(=O)c1ccc(C(=O)NCC2(N3CCOCC3)CCCCC2)cc1 was read as HCV inhibitor -26% and HCMV inh -6.
CC1NC(=O)NC1CCCCCC(=O)Nc1ccc(F)cc1 (stereo not drawn) was read as LASV entry inh 1%, VACV mCherry inh -2%, Marburg entry inh inconclusive, HCV inhibitor 10%, HCMV inh 23 and VACV Venus inh -16%.
COc1ccccc1CCNC(=O)C1CCN(c2nnc(C)c3c(C)n(-c4ccc(C)cc4)nc23)CC1 was read as LASV entry inh inconclusive, VACV mCherry inh 14µM*, HCV inhibitor inconclusive, HCMV inh -93*! and VACV Venus inh 10µM*.
Screening Cc1cc2c(cc1Cl)N(C(=O)Nc1ccc(Oc3cccnc3C)nc1)CC2 returned LASV entry inh 12µM* and Marburg entry inh inconclusive.
O=C(Nc1ccccc1N1CCOCC1)c1ccc([N+](=O)[O-])cc1 was read as LASV entry inh -15%, Marburg entry inh 9%, HCV inhibitor 2% and HCMV inh -101*.
Screening COc1ccc(CN2CC[C@H]3C=CC[C@@H](C(=O)Nc4ccc(Cl)cc4Cl)[C@H]3C2=O)cc1OC returned VACV mCherry inh -24% and VACV Venus inh inconclusive.
COc1ccc(S(=O)(=O)NCC(c2ccco2)N2CCN(c3ccccc3F)CC2)cc1OC (stereo not drawn) was read as LASV entry inh -21%[46.1 µM], VACV mCherry inh -5%, HCMV inh 27 and VACV Venus inh -12%.
Screening COC(=O)CC1Oc2ccc(Cl)cc2-n2cc(-c3ccc(F)cc3)nc21 (stereo not drawn) returned LASV entry inh 16%[46.1 µM], VACV mCherry inh -14%, Marburg entry inh -14%[46.1 µM], HCMV inh -20 and VACV Venus inh -11%.
`Cc1ccc(NC(=O)c2c(C)oc3ccc(O)c(CN4CCCCC4)c23)c(C)c1` gave LASV entry inh -3%[46.1 µM], VACV mCherry inh -17%, Marburg entry inh inconclusive, HCMV inh -20 and VACV Venus inh -12%.
Cc1cnc(-n2ncc(C(=O)NCc3ccncc3)c2C2CC2)nc1-c1cccs1 was read as VACV mCherry inh inconclusive and VACV Venus inh -28%.
c1cnc(N2CCN(c3ncnc4c3oc3ccccc34)CC2)nc1 was read as Marburg entry inh -7%.
For O=C(C[n+]1cccc2ccccc21)c1ccc([N+](=O)[O-])cc1 the results were LASV entry inh inconclusive, VACV mCherry inh -15%, Marburg entry inh inconclusive, HCV inhibitor 11µM*, HCMV inh -13 and VACV Venus inh 2%.
CCNc1ccc(S(=O)(=O)N(C)C)cc1NCC(=O)Nc1ccccc1F was read as LASV entry inh -12%, VACV mCherry inh inactive, Marburg entry inh -2%, HCV inhibitor inconclusive, HCMV inh 20 and VACV Venus inh -3%.
Cc1ccc2c(C)c(C(=O)N(Cc3ccc(Cl)cc3)C3CCS(=O)(=O)C3)oc2c1 (stereo not drawn) was read as LASV entry inh -29%[46.1 µM], VACV mCherry inh -25%, Marburg entry inh -23%[46.1 µM], HCMV inh 7 and VACV Venus inh -24%.
`CN(C)C(=O)N1CCC(C(=O)NCc2ccc(F)cc2Cl)CC1` gave LASV entry inh 1%, VACV mCherry inh -17%, Marburg entry inh -8%, HCV inhibitor 20%, HCMV inh inconclusive and VACV Venus inh -16%.
For O=C1CCCN2N=C(SCC(=O)Nc3cccc(C(F)(F)F)c3)SC2=N1 the results were LASV entry inh -29%[46.1 µM], VACV mCherry inh -19%, Marburg entry inh inconclusive, HCV inhibitor 6.3µM*, HCMV inh -86* and VACV Venus inh -1%.
`CC1(C)CC(C(=O)N2CCOc3ccc(CN4CCC(Oc5cccnc5)CC4)cc3C2)CCO1` (stereo not drawn) gave VACV mCherry inh -1% and VACV Venus inh -17%.
Screening Cc1ccc(C(=O)n2c(-c3ccccc3)cnc2SCC(=O)Nc2ccccc2)cc1 returned LASV entry inh 1%, VACV mCherry inh inactive, Marburg entry inh inconclusive, HCV inhibitor -6%, HCMV inh -74* and VACV Venus inh -10%.
Screening O=C(NC1CCN(Cc2ccccc2)CC1)c1cccc(S(=O)(=O)Nc2ccc(Br)cc2)c1 returned LASV entry inh inconclusive, VACV mCherry inh -19%, Marburg entry inh inconclusive, HCV inhibitor inconclusive, HCMV inh -69* and VACV Venus inh inconclusive.
For COC(=O)c1ccc(C(=O)Nc2ccc(F)cc2)cc1 the results were VACV mCherry inh -16%, HCV inhibitor 7.1µM*, HCMV inh 21 and VACV Venus inh -9%.
`OC(COC(c1ccccc1)c1ccccc1)CN1CCc2ccccc2C1` (stereo not drawn) gave LASV entry inh -38%[46.1 µM], VACV mCherry inh -23%, Marburg entry inh inconclusive, HCV inhibitor inconclusive, HCMV inh 38 and VACV Venus inh -14%.
`CC1CCCc2cc(OS(=O)(=O)C(F)(F)F)ccc2OC(=O)CC1` (stereo not drawn) gave HCMV inh -5.
O=C(c1ccc(Cl)cc1)C(CN1CCCC1)c1ccccc1 (stereo not drawn) was read as HCV inhibitor inconclusive and HCMV inh -101*.
Screening Cc1cc(N2CCN(S(=O)(=O)c3ccccc3)CC2)c2ccccc2n1 returned LASV entry inh -6%, VACV mCherry inh inconclusive, Marburg entry inh inconclusive, HCV inhibitor inconclusive, HCMV inh -88* and VACV Venus inh inconclusive.
`CCc1nc2c(OCc3ccc(Cl)cc3)cccn2c1N(C)C(=O)c1ccccc1F` gave VACV mCherry inh -21%, HCMV inh -63* and VACV Venus inh -12%.
`COC(=O)c1ccc(C(=O)NCC2Cc3cccc(-c4ccc(C(=O)OC)cn4)c3O2)cc1` (stereo not drawn) gave VACV mCherry inh -20% and VACV Venus inh -19%.
